HCMV inh: blocks human cytomegalovirus replication; 410,000 tested, 4.5% active; HFF cells, HCMV-luciferase reporter, 72 h; stronger effect = lower value; activity change, negative = inhibition, % at 57.5 µM; AID 1259415; in the data active means activity change below about -60%; inconclusive means no clear call, values can overlap the other calls; inactive means above about -39%
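Screen run at 2 compound doses on HFFs infected with reporter HCMV, MOI 1 PFU/cell. Luciferase activity from cell lysates at 72 h post infection gave inhibition relative to buffer-only and Salinomycin wells.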
Marburg entry inh: inhibitors of Marburg virus binding or cell entry; 300,000 tested, 1.8% active; Potency, µM (highest dose often 37.8 µM), for the others: at the top dose activity change, negative = inhibition, usual class: inhibitors; AID 540276; Marburg virus pseudotyped entry inhibition, cell reporter; calls by dose curve; tested in HEK293 cells; further: potency means the concentration at half of the fitted maximal effect
Lassa entry inh: Lassa virus entry inhibition; Lassa virus pseudotype entry inhibition, cell reporter; Potency, µM (highest dose often 37.9 µM), without a hit: at the highest dose activity change, negative = inhibition, most hits filed as inhibitors; 300,000 tested, 1.2% active; calls by dose curve; tested in HEK293 cells; further: potency means the concentration at half of the fitted maximal effect; nearly all actives have a fitted effect of over 50% in size
HCV inh: blocks hepatitis C virus; Huh7.5.1 HCVcc-Cre infection, luciferase reporter, 44 h; Potency, µM (highest dose often 41.8 µM), for inactives: at the top dose activity change, negative = inhibition, usual class: inhibitors; AID 651820; 340,000 tested, 3.4% active; further: potency means the concentration at half of the fitted maximal effect
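Compounds are dispensed onto cells plated 4 h earlier at 1,000 per well, with HCVcc-Cre virus (about 0.5 moi) added next. Following 44 h of culture, luminescent signal is measured for 15 sec after 15 min with substrate at room temperature.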
Pf growth 96h: P. falciparum growth inhibition at 96 hour, primary screen for plastid delayed-death inhibitors; 320,000 tested, 6.9% active; P. falciparum luciferase reporter growth, 96 h; Potency, µM (top dose mostly 28.7 µM), inactives show at the highest dose activity change, negative = inhibition, actives largely listed as inhibitors; AID 504834; further: potency means the concentration at half of the fitted maximal effect
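P. falciparum expressing integrated firefly luciferase grown in erythrocytes (2% hematocrit, 0.05% parasitemia final) with compounds for 96 hours at 37 C, 5% CO2. Growth inhibition read as loss of luminescence after adding luciferase detection reagent.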
Pf growth 48h: P. falciparum growth inhibition at 48 hours (one generation); P. falciparum luciferase growth in erythrocytes, 48 h; Potency, µM (top dose mostly 28.7 µM), for the others: at the top dose activity change, negative = inhibition, most hits filed as inhibitors; 310,000 tested, 5.9% active; further: potency means the concentration at half of the fitted maximal effect
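Firefly luciferase activity from engineered P. falciparum reports growth; inhibitors lower the luminescent signal. Cultures contained 2% hematocrit erythrocytes at 0.1% final parasitemia.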
An asterisk follows results filed as active; i = inactive; ? = inconclusive; . = no result given; [ ] = remark or other dose. Most compounds without a hit are left out; they make up all but 14% or so of the library. Unless noted, the call rests on the fitted dose curve; in most records, active means well fitted inhibition curve with a large enough effect; inconclusive means small, poorly fitted or top-dose-only effect, or another doubt; inactive means no such curve, though single readings can be large or run the other way. On the % scale 0 is the no-effect control and ±100 the full control effect.

SMILES	HCMV inh	Marburg entry inh	Lassa entry inh	HCV inh	Pf growth 96h	Pf growth 48h
Cc1onc(-c2ccccc2)c1C(=O)OCc1nnc(-c2ccc([N+](=O)[O-])cc2)o1	-8	-2%	7%	-31%	-9%	-7%
COc1ccc(-n2c(SCC(=O)NC3CC3)nc3ccccc3c2=O)cc1OC	0	.	.	-4%	-11%	-10%
Cc1ccc(OCCn2c(Br)nc3c2c(=O)n(C)c(=O)n3C)cc1	?	2%	-6%	8.9µM*	-7%	?
C#CCN1C(C)=C(C(=O)OC)C(c2cccc([N+](=O)[O-])c2)C(C(=O)OCC)=C1C (stereo not drawn)	-29	14µM*	?	?	?	13µM*
N#CC1=C(N)n2c(s/c(=C\c3cccs3)c2=O)=C(C#N)C1c1cccs1 (stereo not drawn)	27	.	.	0.5µM*	-11%	31%
Cc1ccc(NC(=O)CSc2nc3c(sc4ccccc43)c(=O)n2CCCC(=O)NC2CCCC2)cc1C	-6	2%[46.1 µM]	-21%[46.1 µM]	.	.	.
COc1ccc(C(O)(C2CCCCC2)C(CN2CCOCC2)c2ccccc2)cc1 (stereo not drawn)	-61*	.	.	-20%	-3%	?
COc1cccc(-c2nn(C)c3sc(C(=O)NCCCN(C)Cc4ccccc4)cc23)c1	17	?	?	?	57%	2.1µM*
Cc1ccc(C(=O)NC(=S)Nc2ccc(N3CCN(C(=O)c4ccco4)CC3)cc2)cc1	?	9%	-6%	11µM*	5.2µM*	?
CC(NC(=O)c1ccc(OC2CCN(Cc3ccccn3)CC2)cc1)c1ccccc1 (stereo not drawn)	?	-5%[46.1 µM]	19%	-5%	12µM*	?
N#Cc1ccc(NC(=S)NC(=O)C2CC2)cc1	-19	.	.	.	.	.
O=c1cc(Br)c(O)c(Br)cc1Br	-5	9%[46.1 µM]	-13%[46.1 µM]	3%	.	.
Cc1cc(C)cc(NC(=O)CSc2nnc(CNC(=O)c3c(F)cccc3Cl)o2)c1	8	?	15%[46.1 µM]	.	.	.
COc1ccc(C(=O)NC2CCSc3ccccc32)cc1S(=O)(=O)N1CCOCC1 (stereo not drawn)	-23	30%	8%	-28%	?	12µM*
CCOC(=O)C1CCN(C(=O)c2sc3nc(-c4ccccc4)cn3c2C)CC1	12	-3%	5%	2%	.	.
O=c1oc2ccc(F)cc2c2c1C1O[C@](c3ccsc3)(Cc3c1ccc1ccccc31)O2	.	.	.	.	18%[5.75 µM]	?
CCOC(=O)/C(=C\Nc1ccc(OC(F)(F)F)cc1)Sc1ncc(C(F)(F)F)cc1Cl	9	0%	-17%	-10%	.	2.1µM*
Cc1ccc(NC(=O)c2ccccc2N2C(=O)C3C4C=CC(C5CC45)C3C2=O)cc1C (stereo not drawn)	-4	-25%	-21%	-12%	9.3µM*	?
N/C(=N/OC(=O)c1cccc([N+](=O)[O-])c1)c1cccc([N+](=O)[O-])c1	39	?	-1%	?	24%	31%
CN(Cc1cccc(Cl)c1Cl)C(=O)c1ccc(NC(=O)CC#N)cc1	-19	-17%	-14%	-9%	15µM*	-27%
Cc1cccc(NC(=O)CSc2nc3ccc(NC(=O)c4ccccc4)cc3s2)c1	-2	10%[46.1 µM]	15%[46.1 µM]	.	.	.
O=C1N=C(N2CCOCC2)SC1=C1CCCCC1	24	?	16%	7%	?	2%
COC(=O)c1sc(-c2ccc(Cl)cc2)cc1NC(=O)COCC(=O)O	-33	.	.	21%	-8%	2.1µM*
CCCC[n+]1c(-c2ccc(Cl)cc2Cl)csc1Nc1ccccc1	56	1%	13%	?	1.7µM*	3.7µM*
CC1CCN(S(=O)(=O)c2ccc3c(c2)c(=O)c(C(=O)NCCc2ccccc2)cn3C)CC1	32	-1%[46.1 µM]	19%[46.1 µM]	.	.	.
SMILES	HCMV inh	Marburg entry inh	Lassa entry inh	HCV inh	Pf growth 96h	Pf growth 48h
O=c1c2ccccc2oc2cc(-c3ccc4cc[nH]c4c3)ccc12	16	.	.	0%	.	.
O=C(Nc1ccccc1)N1CCc2ccccc21	136	?	-22%	-11%	5%	i
CCn1c(C)cc(C(=O)COC(=O)CNC(=O)c2ccco2)c1C	-24	.	.	.	.	.
CCCn1nc(C(=O)Nc2cc(OCC)c(N3CCOCC3)cc2OCC)c2ccccc2c1=O	-92*	.	.	-19%	.	.
CC(C)Oc1ccc(C(=O)Nc2ccc(N3CCN(C(=O)c4ccco4)CC3)cc2)cc1	-39	-2%[46.1 µM]	?	-11%	?	?
CC(=O)Nc1ccc2cc3ccc(NC(C)=O)cc3nc2c1	-98*	.	.	-4%	?	?
c1ccc(-c2cnnc(SCc3cn4cccnc4n3)n2)cc1	-39	-8%	7%	7%	9.3µM*	10µM*
COc1cc(C(=O)Nc2cccc3ncccc23)cc(OC)c1OC	32	-17%[46.1 µM]	17%	?	.	15%
Cc1cccc(OCCNC(=O)c2cc(C3CC3)nc3c2cnn3C(C)C)c1	-7	.	.	.	.	.
c1ccc(Cc2nnc(-c3ccccc3)o2)cc1	-96*	?	-26%	8%	19%	84%
O=C(C1CCCCC1)N1C[C@@H](O)[C@H](n2cc(C3CC3)nn2)C[C@@H]1c1ccccc1	-11	.	.	.	.	.
CCc1nc2sc3ccccc3c(=O)c2c(=O)n1CCOC	-5	-2%	1%	-5%	0%	4%
CC(=O)c1cccc(NC(=S)NCCCCc2ccccc2)c1	-24	-30%	-10%	0%	9.3µM*	-22%
Cc1ccc(NC(=O)C2CCN(S(=O)(=O)c3ccc(N4CCCC4=O)cc3)CC2)cc1Cl	-86*	?	?	10µM*	5.9µM*	?
COc1ccc(S(=O)(=O)NCCN2CCOCC2)cc1Br	-16	.	.	-1%	10µM*	1%
O=C(CSCc1ccc([N+](=O)[O-])cc1)N/N=C/c1ccncc1	-63*	25%[46.1 µM]	6%	3%	-18%	?
Cc1ccc(NS(=O)(=O)c2ccc(-c3cnc(C4CC4)o3)cc2)c(C)c1	?	.	.	?	?	4%
NS(=O)(=O)c1ccc(Nc2nc(-c3ccc(O)cc3)cs2)cc1	?	1%	-40%[14.3 µM]	?	20%	-2%
COc1ccc(Cl)cc1NC(=O)C(C)N1CCN(c2ccccn2)CC1 (stereo not drawn)	-74*	.	.	?	0%	0%
Cc1ccc2nc(N(CCCN(C)C)C(=O)c3ccc(Br)s3)sc2c1	0	?	?	10µM*	?	?
Cn1c(=O)[nH]c(=O)c2c1nc(N1CCNCC1)n2Cc1ccccc1	19	?	?	21%	?	?
CCCN1Cc2cccc(C(=O)NC(CC(=O)OCC)c3ccc(OC(C)C)cc3)c2C1=O (stereo not drawn)	?	?	?	?	-16%	13µM*

Compound activity as filed in PubChem.
